High-throughput results as filed in PubChem BioAssay.
A selection: hits, their analogues and other compounds. The true share with any hit is near 20%.
Pf growth 48h: inhibits P. falciparum growth in the first generation, 48 h; P. falciparum luciferase growth in erythrocytes, 48 h; AID 504832; 310,000 tested, 5.9% active; Potency, µM (top dose mostly 28.7 µM), most hits filed as inhibitors
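Firefly luciferase activity from engineered P. falciparum reports growth; inhibitors lower the luminescent signal. Cultures contained 2% hematocrit erythrocytes at 0.1% final parasitemia.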
Pf growth 96h: P. falciparum growth inhibition at 96 hour, primary screen for plastid delayed-death inhibitors; P. falciparum luciferase reporter growth, 96 h; Potency, µM (highest dose often 28.7 µM), hits mostly inhibitors; 320,000 tested, 6.9% active
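P. falciparum expressing integrated firefly luciferase, in erythrocytes at 2% hematocrit, 0.05% parasitemia, incubated with compounds 96 h at 37 C, 5% CO2. Growth inhibition read as loss of luminescence; two-generation exposure targets delayed-death apicoplast inhibitors.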
HCMV inh: human cytomegalovirus inhibition | AID 1259415 | 410,000 tested, 4.5% active | HFF cells, HCMV-luciferase reporter, 72 h; hits give low values | activity change, negative = inhibition, % at 57.5 µM; in the data active means activity change below about -60%; inconclusive means no clear call, values can overlap the other calls; inactive means above about -39%
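Inhibition of viral replication was scored as loss of reporter luminescence in HFFs infected with HCMV-luciferase (MOI 1 PFU/cell) for 72 h; compounds tested at 2 doses, normalized to buffer and Salinomycin controls.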
Shiga inhibitor: inhibitors of Shiga toxin in Vero cells; Vero cells, Shiga toxin protein synthesis inhibition reporter; inhibition, % at 38.7 µM; 290,000 tested, 9.2% active; AID 2315; in the data active means inhibition mostly above about 28%, no sharp cut-off; inactive means mostly below about 43%
CHX counter: counter-screen for Shiga toxin inhibitors: cycloheximide protein synthesis inhibition. cell reporter, cycloheximide protein synthesis inhibition counterscreen. max response, %. 300,000 tested, 12% active. AID 2314; in the data active means max response mostly above about 13%, no sharp cut-off; inactive means mostly below about 14%; further: read at 38.3 µM for the half of the compounds with a filed dose
Of the large screens only hits and unclear results are named; the others gave an inactive call; ! = a repeat was not active. Unless noted, the call rests on the fitted dose curve; in most records, active means well fitted inhibition curve with a large enough effect; inconclusive means small, poorly fitted or top-dose-only effect, or another doubt; inactive means no such curve, though single readings can be large or run the other way.

CSc1nc2ccc(Cl)cc2[nH]1	none
CN(Cc1cccc2cnccc12)C(=O)c1cc(COc2ccc(F)cc2Cl)on1	Pf growth 48h inconclusive, CHX counter 22.8
CCS(=O)(=O)c1ccccc1C(=O)Nc1ccc(-c2nc3ccccc3s2)cc1	none (no result: Pf growth 48h, Pf growth 96h, Shiga inhibitor, CHX counter)
CC(=O)Nc1c(O)nc(SCC(=O)Nc2ccc(C(C)=O)cc2)[nH]c1=O	Shiga inhibitor 133.6, CHX counter 47.5
Cc1ccc(CCNC(=O)CN2C(=O)COc3ccc(S(=O)(=O)N4CCOCC4)cc32)cc1	none
COc1ccc(S(=O)(=O)N(C)CC(=O)NCCc2ccccc2)cc1OC	Pf growth 48h inconclusive, Pf growth 96h 15µM
O=C(CSc1nnc(-c2ccc(F)cc2)o1)NC1CCCC1	HCMV inh inconclusive
O=C(Nc1nc2ccccc2[nH]1)c1ccc(OC(F)F)cc1	Shiga inhibitor 58.8, CHX counter 19.1
COc1ccc(Nc2nc(N)c([N+](=O)[O-])c(N3CCCC3)n2)cc1	Pf growth 48h inconclusive, Pf growth 96h 13µM, CHX counter 17
CCN1C(=O)NC(=O)/C(=C\c2ccc(N3CCOCC3)cc2OC)C1=O	Shiga inhibitor 56, CHX counter 67
COc1ccccc1CN1CC(C(=O)N2CCCCO2)CCC1=O (configuration not stated)	Shiga inhibitor 71, CHX counter 31
O=C(Nc1ccc(F)cc1)C1CC(=O)N(Cc2ccco2)C1 (configuration not stated)	none
Cc1ccc(NC(=O)CN(C)C(=O)c2cccc(S(=O)(=O)N3CCc4ccccc4C3)c2)cc1	none (no result: Pf growth 48h, Pf growth 96h, Shiga inhibitor, CHX counter)
Cn1ccnc1C(=O)c1cccc(Br)c1	Shiga inhibitor 39.5, CHX counter 16.5
O=c1oc2ccccc2c2c1ccc1ccccc12	none (no result: Pf growth 48h, Pf growth 96h, Shiga inhibitor, CHX counter)
O=C1C2CC=C(Cl)CC2C(=O)N1CCCCCCN1C(=O)C2CC=C(Cl)CC2C1=O (configuration not stated)	Pf growth 96h 12µM (no result: Pf growth 48h)
CCOC(=O)N1CCc2c(sc3nc4n(c(=O)c23)N=C(c2ccc(OC)cc2)CS4)C1	Pf growth 48h 0.465µM, Pf growth 96h inconclusive
Cc1ccc(S(=O)(=O)/N=C(/Nc2ccc([N+](=O)[O-])cc2)c2ccccc2)cc1	none
Nc1c(NC(=O)CC[n+]2ccccc2)cccc1[N+](=O)[O-]	Shiga inhibitor 96, CHX counter 46
COc1ccccc1CCNC(=O)C1CCN(c2nnc(C)c3c(C)n(-c4ccc(C)cc4)nc23)CC1	Pf growth 48h inconclusive, Pf growth 96h inconclusive, HCMV inh -93!
Cc1ccc(-c2nc3c(c(SCC(=O)N4CCCCC4)n2)Cc2cc(C)ccc2O3)cc1	none (no result: Pf growth 48h, Pf growth 96h, Shiga inhibitor, CHX counter)
Cc1nc(C)c(CC(=O)N2CCc3c([nH]c4ccccc34)C2c2ccccn2)s1 (configuration not stated)	Pf growth 48h inconclusive, Pf growth 96h 10.4µM
CCOC(=O)C1CCN(c2ncnc3c2cnn3-c2ccc(OC)cc2)CC1	none
COc1cccc(NC(=O)c2ccc(NC(=O)C(C)C)cc2)c1	Shiga inhibitor 52, CHX counter 23
C[C@H](CO)N1C[C@H](C)[C@@H](CN(C)C(=O)c2ccc3c(c2)OCO3)Oc2cc(/C=C/c3ccccc3)ccc2S1(=O)=O	HCMV inh -62 (no result: Pf growth 48h, Pf growth 96h, Shiga inhibitor, CHX counter)
O=C1C2C3C=CC(CO)(O3)C2C(=O)N1c1ccccc1-c1ccccc1 (configuration not stated)	Pf growth 48h inconclusive, Pf growth 96h 5.86µM (no result: HCMV inh)
Nc1nonc1-n1nnc(C(=O)N/N=C/c2ccc3c(c2)OCO3)c1-c1ccccc1	Pf growth 48h inconclusive, Pf growth 96h inconclusive, HCMV inh -70
O=C(O)CNS(=O)(=O)c1cccc(Cl)c1	none
COc1ccc(-c2nnc(SCC(=O)Nc3ccc(C)c(Cl)c3)nc2-c2ccc(OC)c(OC)c2)cc1OC	none (no result: Pf growth 48h, Pf growth 96h, Shiga inhibitor, CHX counter)
O=C(Nc1ccc(NS(=O)(=O)c2ccccc2)cc1)c1ccccc1	none
CCOc1ccccc1NC(c1nnc(-c2ccccc2)o1)c1ccc(F)cc1Cl (configuration not stated)	none (no result: Pf growth 48h, Pf growth 96h, Shiga inhibitor, CHX counter)
CCc1ccc(-c2cc(C)no2)cc1S(=O)(=O)N1CCOc2ccccc21	Pf growth 48h 8.3µM, Pf growth 96h inconclusive, HCMV inh -74
COc1cccc(C2Nc3ccccc3C(=O)N2Cc2ccccc2)c1 (configuration not stated)	none (no result: Pf growth 48h, Pf growth 96h, Shiga inhibitor, CHX counter)
CCN1CCN(Cc2ccc(NC(=O)c3cc(NC(=O)c4ccc5n[nH]nc5c4)cc(OC)c3)cc2C(F)(F)F)CC1	Pf growth 48h 4.15µM, Pf growth 96h 2.33µM
CC(=O)Nc1ccc(S(=O)(=O)NCCc2ccc(S(N)(=O)=O)cc2)cc1	Pf growth 96h 10.4µM (no result: Pf growth 48h)
COc1cc(NC(=O)CC2C(=O)N(c3cccc(C)c3)C(=O)N2Cc2ccc(F)cc2)cc(OC)c1 (configuration not stated)	none (no result: Pf growth 48h, Pf growth 96h, Shiga inhibitor, CHX counter)
CCc1ccc(/C=N\NC(=O)c2ccc(Br)o2)s1	Shiga inhibitor 100, CHX counter 90
O=C(Nc1cccc(F)c1)Nc1ccc2c(c1)C(=O)OC2	none
COC(=O)[C@H]1[C@H](CO)[C@H]2Cn3c(ccc(Br)c3=O)[C@H]2N1Cc1ccccc1Cl	none (no result: Pf growth 48h, Pf growth 96h, Shiga inhibitor, CHX counter)
Cc1cccc(S(=O)(=O)c2cn(C)c3cc(N4CCN(c5ccc(F)cc5)CC4)c(F)cc3c2=O)c1	none (no result: Pf growth 48h, Pf growth 96h, Shiga inhibitor, CHX counter)
CCOc1ccc(Oc2ccc(NC(=O)[C@@H](NC(N)=O)[C@@H](C)CC)cc2)cc1	none
Cc1ccccc1N(C(=O)Cn1nnc(-c2ccc(F)cc2)n1)C(C(=O)NC(C)(C)C)c1ccncc1 (configuration not stated)	none
CCOC(=O)c1cc2c(=O)n3ccccc3nc2n(CCCOC)c1=NC(=O)c1ccncc1	Pf growth 96h inconclusive
Cc1cc(C)n(-c2c(C)[nH]c3ccccc23)n1	Pf growth 48h inconclusive, Pf growth 96h 9.3µM, HCMV inh inconclusive
Cc1ccnc(NC(=O)CNC(=O)c2ccc(Br)o2)c1	none (no result: Shiga inhibitor, CHX counter)
CCOC(=O)C1=C(C)N=c2sc(=Cc3cc(Cl)c(OCC(=O)O)c(OC)c3)c(=O)n2C1c1ccccc1Cl (configuration not stated)	none (no result: Pf growth 48h, Pf growth 96h, Shiga inhibitor, CHX counter)
O=C(c1cccnc1)N1CCN(Cc2ccc3c(c2)OCO3)CC1	Pf growth 96h 4.1µM
CCCOC(=O)c1ccc(Oc2c(-c3ccc(OCC)cc3O)n[nH]c2C)cc1	Pf growth 48h 5.2µM, HCMV inh -98
COCCNC(=O)C1(C)CCCN(CCC(=O)c2ccc(Br)cc2)C1 (configuration not stated)	none (no result: Pf growth 48h, Pf growth 96h, Shiga inhibitor, CHX counter)
O=C(c1cn(Cc2ccccc2)c2ccccc12)C1CC1	CHX counter 12
COc1ccc(-c2noc(-c3nnn(-c4ccc(C(C)C)cc4)c3C)n2)cc1OC	none (no result: Pf growth 48h, Pf growth 96h, Shiga inhibitor, CHX counter)
Cn1c(=O)c2c(ncn2CC(=O)O)n(C)c1=O	none (no result: Pf growth 48h, Pf growth 96h, Shiga inhibitor, CHX counter)
O=C(Nc1cccc(OC(F)(F)F)c1)C1Cc2c(-c3ccccc3Oc3ccccc3)ccnc2O1 (configuration not stated)	none (no result: Pf growth 48h, Pf growth 96h, Shiga inhibitor, CHX counter)
Fc1ccc(CNC(=S)NCc2cccc(Cl)c2)cc1	Pf growth 48h inconclusive, Pf growth 96h 10µM
CS(=O)(=O)N1CCCC(C(=O)NCc2ccco2)C1 (configuration not stated)	Pf growth 96h inconclusive
C=CC[n+]1c(C)csc1Nc1ccc(C)cc1	CHX counter 24
CCCN(C(=O)C1CCCN(c2ncnc3c2nc2n3CCCCC2)C1)c1ccc(F)cc1 (configuration not stated)	Pf growth 48h inconclusive, Pf growth 96h inconclusive, HCMV inh inconclusive
